# Compounds with a hit are over-represented: about 6.5% of the library has one in this group of screens.
# VACV mCherry inh – inhibitors of vaccinia virus infection (mCherry reporter signal) | Vaccinia virus mCherry reporter infection, fluorescence | Potency, µM (top dose mostly 36.5 µM), most hits filed as inhibitors | hit rate 0.63% among 310,000 | AID 720579; calls by dose curve; tested in A549 cells; further: nearly all actives have a fitted effect of over 35% in size
# HCMV antiviral – blocks human cytomegalovirus replication | activity change, negative = inhibition, % at 57.5 µM | hit rate 4.5% among 410,000 | AID 1259415 | HFF cells, HCMV-luciferase reporter, 72 h; active compounds read low; in the data active means activity change below about -60%; inconclusive means no clear call, values can overlap the other calls; inactive means above about -39%
#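 After 16 h attachment at 37C, HFF cells received test compound and HCMV-luciferase (1 PFU/cell); reporter luminescence read 72 h later, data normalized against buffer-only and known inhibitor Salinomycin.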
# FMDV antiviral – blocks foot and mouth disease virus. AID 1159524. FMDV antiviral cell-based qHTS. hit rate 1.2% among 410,000. Potency, µM (titrated, usually from 57.9 µM), hits mostly inhibitors; calls by dose curve; tested in HEK293T cells; further: read-out not given here; nearly all actives have a fitted effect of over 45% in size
# Marburg entry inh – Marburg virus entry inhibition; Marburg virus pseudotyped entry inhibition, cell reporter; hit rate 1.8% among 300,000; Potency, µM (top dose mostly 37.8 µM), actives largely listed as inhibitors; calls by dose curve; tested in HEK293 cells
# VACV Venus inh – vaccinia inhibition (Venus reporter); Vaccinia virus Venus reporter expression, fluorescence; Potency, µM (highest dose often 36.5 µM), most hits filed as inhibitors; hit rate 0.46% among 330,000; calls by dose curve; tested in A549 cells; further: nearly all actives have a fitted effect of over 30% in size
# LASV entry inh – Lassa virus entry inhibition | Lassa virus pseudotype entry inhibition, cell reporter | Potency, µM (titrated, usually from 37.9 µM), actives largely listed as inhibitors | hit rate 1.2% among 300,000; calls by dose curve; tested in HEK293 cells; further: nearly all actives have a fitted effect of over 50% in size
# A number is an active result; - = inactive; ? = inconclusive; . = no result shown; + = active, no number; [ ] = dose if it differs, or a comment.
SMILES,VACV mCherry inh,HCMV antiviral,FMDV antiviral,Marburg entry inh,VACV Venus inh,LASV entry inh
Cc1nc(SCCC(=O)O)c2cc(-c3ccccc3)sc2n1,-,-,?,3.98µM,-,?
Cc1ccc(NC(=O)Cn2c(=O)n(CCCCC(=O)NCc3ccccc3Cl)c(=O)c3ccccc32)cc1C,-,-,-,-,-,-
CCc1ccc(/C=C2\SC(=S)N(CCCC(=O)Nc3cc(C)on3)C2=O)cc1,-,?,16µM,.,-,.
CCN(c1ccccc1)S(=O)(=O)c1ccc(Cl)c(NC(=O)CSc2n[nH]c(N)n2)c1,-,-67,-,-,-,-
COc1ccc(/C=N/NC(=O)CSc2nnc(CCCc3ccc(OC)c(C)c3)o2)cc1,.,-,-,?,?,7.94µM
Cc1cc(C)c(-n2c(SCCS(=O)(=O)c3ccc(F)cc3)n[nH]c2=O)c(C)c1,2µM,-,-,?,2.8µM,?
COc1ccc(OCC(O)Cn2c(=N)n(Cc3ccccc3)c3ccccc32)cc1 (stereo unspecified),.,-,?,4.1µM,.,?
Cc1ccc(NC(=O)c2sc(=S)n(-c3cc(C)ccc3F)c2N)cc1,-,-63,-,-,-,-
Cc1c(Nc2cc(Cl)c3nonc3c2[N+](=O)[O-])c(=O)n(-c2ccccc2)n1C,?,-,14µM,?,28µM,?
CSc1oc(-c2ccc(F)cc2)nc1S(=O)(=O)c1ccccc1,-,-,.,-,-,-
COc1ccc(C2=NC(C)(C)N(CC(=O)Nc3cccc(C)c3)C2=O)cc1,-,-,-,?,-,-
Cc1ccc(C)c(NS(=O)(=O)c2cc3c(cc2Cl)NC(=O)CO3)c1,-,-,-,.,-,-
O=C(N/N=C/c1ccncc1)c1cc2ccccc2cc1O,.,-,-,.,.,.
COC(=O)c1ccc(NC(=O)C2CCN(C(=O)c3cc(OC)c(OC)c(OC)c3)CC2)cc1,-,-101,-,-,-,-
N#Cc1c(N2CCN(C(=O)c3ccco3)CC2)nc(-c2ccccc2)c2c1CCCC2,?,-77.8,?,?,?,?
CC(C)(C)c1csc(NC(=O)CCS(=O)(=O)c2ccc(F)cc2)n1,7.08µM,-,?,.,7.94µM,.
Cc1cccc(CC(Cc2nc3ccccc3[nH]2)c2nc3ccccc3[nH]2)c1 (stereo unspecified),.,-83,?,?,?,?
CN1CCN(Cc2nc3ccccc3c(=O)n2Cc2nc(-c3ccc4ccccc4c3)cs2)CC1,?,-76,?,?,13µM,?
Clc1ccc2c(c1)CNc1c(ncnc1N1CCOCC1)O2,.,-,?,-,10µM,-
CC(C)c1ccc(Nc2ncnc3c2c(-c2ccccc2)cn3-c2ccccc2)cc1,-,-,-,.,-,-
CCOc1ccc(NC(=O)C2CCN(S(=O)(=O)c3c(C)noc3/C=C/c3cccs3)CC2)cc1,-,-,-,-,-,-
CCCCCCc1cc2cc(S(=O)(=O)c3ccc(C)cc3)c(=O)oc2cc1O,-,-,-,-,-,-
CSc1ccc(C(=O)C2CCCN(Cc3cc4ccccc4[nH]3)C2)cc1 (stereo unspecified),?,-,?,3.55µM,-,?
O=C(CCn1c(=O)c2cccn2c2ccc(F)cc21)NCCc1ccccc1Cl,-,?,-,.,-,-
COc1ccc(S(=O)(=O)N2CCc3ccccc32)cc1C(=O)OCc1c(C)noc1C,-,-,-,3.5µM,-,18µM
SMILES,VACV mCherry inh,HCMV antiviral,FMDV antiviral,Marburg entry inh,VACV Venus inh,LASV entry inh
C=C(C)COc1ccc(-c2n[nH]c(C)c2-c2ccc(OC)c(OC)c2)c(O)c1,?,-84,?,?,?,0.63µM
Cc1ccc(N2C(=O)NC(=O)/C(=C\C=C\c3ccco3)C2=O)cc1C,-,-102,?,?,-,?
CN(C)C(CNC(=S)Nc1ccc(F)cc1)c1cccnc1 (stereo unspecified),-,-,-,-,-,-
COCCN(C(=O)CSc1n[nH]c(-c2ccc(OC)cc2)n1)c1c(N)n(Cc2ccccc2)c(=O)[nH]c1=O,-,-,-,-,-,-
Cc1ccc(CN2C[C@H](Sc3ccccn3)C[C@H]2C(=O)Nc2ccc3sc(C)nc3c2)s1,-,.,-,.,?,.
CCN(CC)CCCN(C(=O)c1cccc(C)c1)c1nc(-c2ccc(OC)cc2)cs1,.,-95,-,.,.,.
Cc1ccc(-c2nc3c4ccccc4n(CC(=O)N4CCN(c5ccccc5F)CC4)c(=O)n3n2)cc1,-,-,-,.,-,-
COc1cccc(NC(=O)c2nn(-c3ccc(C)cc3)c(=O)n(C)c2=O)c1,-,-,-,.,-,-
O=c1c2ccccc2ccc2ccccc12,.,-104,-,.,.,.
CCCc1cc(N2CCOCC2)n2ncc(-c3ccccc3)c2n1,.,-61.8,-,.,.,.

# Screening results: PubChem, National Center for Advancing Translational Sciences (NCATS)
